Many of the other results were omitted from the sample, so hits are more common in it than they were.
C diff growth: C. difficile growth inhibitors, primary screen, HTS. Clostridium difficile clinical isolate growth, OD600, 24 h; active compounds read low. growth activity, negative = inhibition, % at 16 µg/mL (by protocol). actives 0.25% (n = 86,000);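 active means mean growth activity at or below -80% and every replicate also at or below -80%; inconclusive means mean at or below -80% but some replicate above -80%; inactive means mean growth activity above -80%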
T cruzi growth-1: T. cruzi intracellular proliferation inhibitors, primary screen, cell-based, beta-gal Tulahuen parasites, NIH3T3 host, luminescence | actives 5.9% (n = 77,000) | inhibition, % at 8.34 µM | AID 624255, 2012 | T. cruzi beta-gal in NIH3T3, GalScreen luminescence, 90 h;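 active means mean inhibition above about 93%, with at least 55% of replicates each passing it, limit read from the data, passing the limit was not always enough; inconclusive means only one of those two conditions holds; inactive means neither condition holds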
T cruzi growth-2: T. cruzi intracellular proliferation inhibitors, confirmation, cell-based, NIH3T3 host, beta-gal parasite, luminescence, cherry-pick. shares compounds with T cruzi growth-1. T. cruzi beta-gal in NIH3T3, GalScreen luminescence, 90 h. inhibition, % at 8.35 µM. actives 72% (n = 5,600). AID 651739, 2012;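 active means mean replicate inhibition above about 95% and at least 55% of replicates individually reaching it, limit read from the data; inconclusive means only one of the two criteria is met; inactive means neither criterion is met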
T cruzi growth-3: inhibitors of intracellular T. cruzi replication, confirmation, NIH3T3 host cells, beta-gal parasites, cherry-pick, set 2; T. cruzi beta-gal in NIH3T3, GalScreen luminescence, 90 h; inhibition, % at 2.09 µM; shares compounds with T cruzi growth-1; AID 651740, 2012; actives 21% (n = 5,600);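 active means mean inhibition above about 95%, with at least 55% of replicates also reaching it, limit read from the data; inconclusive means meets just one of the two conditions; inactive means meets neither condition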
NIH3T3 tox: cytotoxicity in mouse NIH/3T3 fibroblasts, confirmation, cytotoxicity control for T. cruzi proliferation inhibitor project, cell-based, cherry-pick, single point; shares compounds with T cruzi growth-1; NIH/3T3 viability, CellTiter-Glo ATP luminescence, 90 h; cytotoxicity (signal decrease), % at 8.35 µM; actives 14% (n = 5,600);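 active means mean signal decrease across replicates above about 35% based on untreated-well scatter, with enough replicates individually passing, limit read from the data; inconclusive means no rule stated though some were filed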
3T3 cytotox 2: NIH/3T3 fibroblast cytotoxicity, confirmation, cytotoxicity control, cell-based, cherry-pick, single point, set 2; shares compounds with T cruzi growth-1; NIH/3T3 viability, CellTiter-Glo ATP luminescence, 90 h; inhibition, % at 24.9 µM; actives 56% (n = 5,600); AID 651744, 2012;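 active means mean loss of cell viability signal at or above a set limit, and enough replicates individually reaching it; inconclusive means meets only the mean limit or only the replicate share; inactive means meets neither condition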
Numbers stand for hits; i = inactive; ? = inconclusive; nt = not tested or not shown.

SMILES	C diff growth	T cruzi growth-1	T cruzi growth-2	T cruzi growth-3	NIH3T3 tox	3T3 cytotox 2
Cc1cccc(S(=O)(=O)N(C)C[C@@H]2OCc3ccccc3-c3c(n(C)c4ccccc34)C(=O)N([C@@H](C)CO)C[C@@H]2C)c1	nt	100.3	102.8	i	i	80.4
O=C(NCC[C@@H]1CC[C@@H](NC(=O)c2cccnc2)[C@@H](CO)O1)Nc1ccc(C(F)(F)F)cc1	nt	i	nt	nt	nt	nt
O=C(O)[C@@H]1[C@@H](CO)[C@@H]2Cn3c(ccc(C4=CCCCC4)c3=O)[C@@H]2N1Cc1ccccc1F	i	i	nt	nt	nt	nt
CN(C)C(=O)[C@@H]1[C@@H](CO)[C@@H]2Cn3c(ccc(C4=CCCC4)c3=O)[C@@H]2N1Cc1ccccn1	i	i	nt	nt	nt	nt
O=S(=O)(c1ccccc1)N1C[C@@H]2[C@H](c3ccccc31)[C@H](CO)N2Cc1ccc2c(c1)OCO2	i	111	105	i	i	i
Cc1ccc(S(=O)(=O)N2C[C@@H](O)COC[C@@H]3O[C@@H](CC(=O)N[C@@H]4CCN(Cc5ccccc5)C4)CC[C@H]32)cc1	nt	i	nt	nt	nt	nt
N#Cc1ccc(-c2ccc([C@@H]3[C@H](CO)N4CCCCN(C(=O)Nc5ccc(F)cc5)C[C@@H]34)cc2)cc1	i	i	nt	nt	nt	nt
C[C@H]1CCCCO[C@@H](CN(C)S(=O)(=O)c2ccccc2)[C@@H](C)CN([C@@H](C)CO)C(=O)c2cc(NS(=O)(=O)c3ccc(F)cc3)ccc2O1	i	101	107	i	i	i
C[C@@H]1CCCCO[C@@H](CN(C)C(=O)Nc2ccccc2)[C@@H](C)CN([C@H](C)CO)C(=O)c2cc(NC(=O)Cc3ccccc3)ccc2O1	nt	i	nt	nt	nt	nt
C[C@H]1CCCCO[C@@H](CN(C)C(=O)Nc2ccc3c(c2)OCO3)[C@@H](C)CN([C@@H](C)CO)C(=O)c2cc(NC(=O)Nc3ccc(F)cc3)ccc2O1	i	103	106	i	i	i
C[C@@H]1CN([C@H](C)CO)C(=O)c2cc(NC(=O)Nc3ccccc3)ccc2O[C@@H](C)CCCCO[C@@H]1CN(C)S(=O)(=O)c1ccccc1	nt	i	nt	nt	nt	nt
C[C@H](CO)N1C[C@H](C)[C@@H](CN(C)Cc2cccc(F)c2)Oc2ncc(-c3cccc(F)c3)cc2C1=O	i	i	nt	nt	nt	nt
CCCNC(=O)[C@H]1[C@H](CO)[C@H]2Cn3c(ccc(C4=CCCCC4)c3=O)[C@H]2N1Cc1ccccc1F	i	102.5	106.4	i	i	?
O=C(CN1CCOCC1)N1CCCCN2[C@H](CO)[C@H](c3ccc(C#Cc4ccccc4)cc3)[C@@H]2C1	i	103.2	105.6	i	41.2	66.7
C[C@H](CO)N1C[C@H](C)[C@H](CN(C)S(=O)(=O)c2ccccc2C#N)OCc2ccccc2-c2ccccc2C1=O	i	i	nt	nt	nt	nt
C[C@@H]1CN([C@H](C)CO)C(=O)c2cc(NC(=O)Nc3cccc4ccccc34)ccc2O[C@@H](C)CCCCO[C@H]1CN(C)Cc1ccc(C(F)(F)F)cc1	i	i	nt	nt	nt	nt
C[C@H](CO)N1C[C@H](C)[C@@H](CN(C)C(=O)Nc2ccc3c(c2)OCO3)OCCCC[C@H](C)Oc2ccc(NC(=O)C3CCCCC3)cc2C1=O	i	i	nt	nt	nt	nt
O=C(C[C@@H]1C[C@H]2c3cc(NC(=O)NC4CCCC4)ccc3O[C@H]2[C@@H](CO)O1)NCc1ccc(-c2ccccc2)cc1	i	i	nt	nt	nt	nt
O=S(=O)(c1ccccc1)N1C[C@H]2[C@@H](c3ccccc31)[C@@H](CO)N2Cc1ccc(F)cc1	i	i	nt	nt	nt	nt
O=C(C[C@@H]1C[C@@H]2c3cc(NC(=O)CC4CC4)ccc3O[C@@H]2[C@H](CO)O1)NCc1ccc(Cl)cc1	nt	i	nt	nt	nt	nt
COC(=O)C[C@@H]1C[C@@H]2c3cc(NC(=O)Cc4ccncc4)ccc3O[C@@H]2[C@H](CO)O1	i	i	nt	nt	nt	nt
OC[C@@H]1Nc2ccc(C#Cc3ccc(F)cc3)cc2[C@H]2[C@@H]1CCN2Cc1nccs1	nt	104.1	98.4	105.3	36.8	104.6
CNC[C@H]1Oc2ccc(NS(=O)(=O)c3ccc(F)cc3)cc2CC(=O)N([C@@H](C)CO)C[C@H]1C	i	nt	nt	nt	nt	nt
C[C@H](CO)N1C[C@H](C)[C@@H](CN(C)C)Oc2ccc(N(C)C)cc2CC1=O	i	i	nt	nt	nt	nt
COCC(=O)Nc1ccc2c(c1)C(=O)N(C)[C@@H]1CC[C@H](CC(=O)NCc3ccccc3)O[C@H]1CO2	i	i	nt	nt	nt	nt
SMILES	C diff growth	T cruzi growth-1	T cruzi growth-2	T cruzi growth-3	NIH3T3 tox	3T3 cytotox 2
Cc1ccc(S(=O)(=O)Nc2ccc3c(c2)CC(=O)N([C@H](C)CO)C[C@@H](C)[C@H](CN(C)Cc2ccc4c(c2)OCO4)O3)cc1	i	103.9	105.9	i	i	25.4
C[C@@H]1CN([C@H](C)CO)S(=O)(=O)c2ccc(C#Cc3ccc(F)cc3)cc2O[C@@H]1CN(C)S(C)(=O)=O	i	?	?	i	46.4	65.6
O=C(Nc1ccccc1F)N1CCCCN2[C@H](CO)[C@@H](c3ccc(C4=CCCC4)cc3)[C@@H]2C1	i	i	nt	nt	nt	nt
C[C@H]1CN([C@@H](C)CO)C(=O)Cc2cc(NC(=O)Cc3cn(C)c4ccccc34)ccc2O[C@@H]1CN(C)Cc1ccc(-c2ccccc2)cc1	i	98.4	103.3	i	i	i
C[C@@H]1CN([C@H](C)CO)C(=O)Cc2cc(NC(=O)Cc3cn(C)c4ccccc34)ccc2O[C@H]1CN(C)Cc1ccc(C(F)(F)F)cc1	i	100.0	104.8	i	?	71.2
COc1ccc(S(=O)(=O)Nc2ccc3c(c2)C(=O)N([C@H](C)CO)C[C@H](C)[C@H](CN(C)C(=O)Nc2ccc(C(F)(F)F)cc2)OCCCC[C@@H](C)O3)cc1	i	108	104	i	i	?
C[C@H]1CN([C@@H](C)CO)S(=O)(=O)c2ccc(C#Cc3ccccc3)cc2O[C@@H]1CN(C)S(=O)(=O)c1cn(C)cn1	i	?	112	i	41	36
C[C@@H](NC(=O)[C@H]1[C@H](CO)[C@H]2Cn3c(cccc3=O)[C@@H]1N2Cc1ccncc1)c1ccccc1	i	i	nt	nt	nt	nt
C[C@@H]1CCCCO[C@@H](CN(C)Cc2ccc(Cl)c(Cl)c2)[C@H](C)CN([C@H](C)CO)C(=O)c2cc(NC(=O)c3ccccc3)ccc2O1	i	nt	nt	nt	nt	nt
CCOC(=O)c1cc2c(c(-c3cccc(C#CCN(C)C)c3)n1)[C@@H](CCO)N(S(=O)C(C)(C)C)C2 (stereo not given in full)	nt	i	nt	nt	nt	nt
C[C@@H]1CN([C@H](C)CO)S(=O)(=O)c2ccc(-c3cncnc3)cc2O[C@H]1CN(C)Cc1cncnc1	i	i	nt	nt	nt	nt
COCC(=O)N[C@H]1CC[C@@H](CC(=O)N2CCCCC2)O[C@H]1CO	nt	i	nt	nt	nt	nt

Screens from PubChem BioAssay.
